Results on eleven compounds are retold here after ChEMBL document CHEMBL3988442, “University of Dundee, Small-Polar-MMV Screening Library” (2021).

Molecules are shown by their SMILES. For some assays here: Potency and affinity values are given separately.

What all share (design): scale not given: direction of the effect not stated beside the values
Assay [1] deals with Protein translocase subunit SecA (Escherichia coli (strain K12)) (UniProt P10408). The assay can be described thus: Assay to Identify E. coli SecA ATPase Inhibitors. The assay is classed as functional. The following applies: 30 µM.
Protein translocase subunit SecA (Escherichia coli (strain K12)), sequence (P10408 whole entry): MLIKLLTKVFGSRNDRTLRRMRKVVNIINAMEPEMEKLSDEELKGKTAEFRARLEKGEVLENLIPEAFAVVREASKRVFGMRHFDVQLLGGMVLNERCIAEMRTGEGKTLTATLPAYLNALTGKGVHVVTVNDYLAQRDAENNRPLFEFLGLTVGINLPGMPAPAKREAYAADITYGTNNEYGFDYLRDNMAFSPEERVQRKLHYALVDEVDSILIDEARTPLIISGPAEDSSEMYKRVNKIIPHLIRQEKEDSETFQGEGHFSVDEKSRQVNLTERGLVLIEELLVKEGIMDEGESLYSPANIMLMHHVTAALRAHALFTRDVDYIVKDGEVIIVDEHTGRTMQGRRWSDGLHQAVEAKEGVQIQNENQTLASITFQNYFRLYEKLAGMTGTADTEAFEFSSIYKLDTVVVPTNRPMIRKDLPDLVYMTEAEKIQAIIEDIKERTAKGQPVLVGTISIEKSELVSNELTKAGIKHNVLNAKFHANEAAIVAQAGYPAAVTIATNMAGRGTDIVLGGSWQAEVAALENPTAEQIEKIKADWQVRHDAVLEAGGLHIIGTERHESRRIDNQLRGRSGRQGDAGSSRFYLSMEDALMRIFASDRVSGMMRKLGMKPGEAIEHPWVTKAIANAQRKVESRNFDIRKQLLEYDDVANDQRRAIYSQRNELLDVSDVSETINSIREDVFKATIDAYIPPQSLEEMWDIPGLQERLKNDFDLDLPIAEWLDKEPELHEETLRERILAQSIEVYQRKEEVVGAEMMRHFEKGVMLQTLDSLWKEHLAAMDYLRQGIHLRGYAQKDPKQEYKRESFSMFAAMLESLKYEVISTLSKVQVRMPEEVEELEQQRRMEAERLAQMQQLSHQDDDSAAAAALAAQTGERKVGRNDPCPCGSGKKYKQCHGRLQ
Assay [2] deals with T1, Ubiquitin-activating enzyme e1, putative (Leishmania donovani (strain BPK282A1)) (UniProt E9BSI1).
T1 sequence (whole entry): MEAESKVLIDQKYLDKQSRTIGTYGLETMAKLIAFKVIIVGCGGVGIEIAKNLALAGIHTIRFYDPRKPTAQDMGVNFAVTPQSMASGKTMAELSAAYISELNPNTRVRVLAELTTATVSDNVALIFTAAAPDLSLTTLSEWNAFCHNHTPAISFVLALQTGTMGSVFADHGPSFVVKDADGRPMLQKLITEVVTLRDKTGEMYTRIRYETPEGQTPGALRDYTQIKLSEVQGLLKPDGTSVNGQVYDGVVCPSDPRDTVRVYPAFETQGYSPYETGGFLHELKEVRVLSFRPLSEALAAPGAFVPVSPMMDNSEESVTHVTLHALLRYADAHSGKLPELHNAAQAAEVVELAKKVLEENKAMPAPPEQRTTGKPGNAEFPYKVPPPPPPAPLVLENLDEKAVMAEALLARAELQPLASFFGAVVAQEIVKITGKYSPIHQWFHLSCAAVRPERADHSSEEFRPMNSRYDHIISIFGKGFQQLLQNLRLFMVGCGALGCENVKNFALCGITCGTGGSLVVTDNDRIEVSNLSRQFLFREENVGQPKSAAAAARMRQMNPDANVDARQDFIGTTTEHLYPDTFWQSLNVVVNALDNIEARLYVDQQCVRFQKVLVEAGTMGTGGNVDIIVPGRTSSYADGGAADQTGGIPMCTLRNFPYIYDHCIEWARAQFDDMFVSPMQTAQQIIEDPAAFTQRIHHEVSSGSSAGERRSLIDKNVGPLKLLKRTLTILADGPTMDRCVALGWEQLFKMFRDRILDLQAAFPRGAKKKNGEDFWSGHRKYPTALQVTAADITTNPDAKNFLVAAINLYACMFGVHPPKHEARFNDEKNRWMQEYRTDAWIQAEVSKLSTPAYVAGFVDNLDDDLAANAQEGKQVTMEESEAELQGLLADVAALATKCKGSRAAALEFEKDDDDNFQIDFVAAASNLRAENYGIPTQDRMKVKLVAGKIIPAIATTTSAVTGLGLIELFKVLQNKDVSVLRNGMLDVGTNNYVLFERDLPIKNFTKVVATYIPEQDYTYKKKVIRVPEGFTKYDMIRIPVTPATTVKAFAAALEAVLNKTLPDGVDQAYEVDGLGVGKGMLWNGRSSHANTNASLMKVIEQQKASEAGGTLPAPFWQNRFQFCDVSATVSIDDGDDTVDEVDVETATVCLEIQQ
The assay can be described thus: Leishmania donovani Ubiquitin Activating Enzyme (LdE1). The assay is classed as functional. The following applies: 30 µM.

Assay [3] has as its target Sialic acid-binding Ig-like lectin 9 (Homo sapiens) (UniProt Q9Y336). The assay can be described thus: Hs-Siglec9 ALPHAscreen SOP 20170721. The following applies: 10 µM. (Alpha assays give light when donor and acceptor beads are brought close together.)
The test system of a further assay is Trypanosoma cruzi. The assay can be described thus: Trypanosoma cruzi phosphomannomutase and mannose-1-phosphate guanylyltransferase assay. The assay is classed as functional. The following applies: 10 µM.
The target of assay [4] is T2, Arginase-2, mitochondrial (Homo sapiens) (UniProt P78540).
T2 sequence (whole entry): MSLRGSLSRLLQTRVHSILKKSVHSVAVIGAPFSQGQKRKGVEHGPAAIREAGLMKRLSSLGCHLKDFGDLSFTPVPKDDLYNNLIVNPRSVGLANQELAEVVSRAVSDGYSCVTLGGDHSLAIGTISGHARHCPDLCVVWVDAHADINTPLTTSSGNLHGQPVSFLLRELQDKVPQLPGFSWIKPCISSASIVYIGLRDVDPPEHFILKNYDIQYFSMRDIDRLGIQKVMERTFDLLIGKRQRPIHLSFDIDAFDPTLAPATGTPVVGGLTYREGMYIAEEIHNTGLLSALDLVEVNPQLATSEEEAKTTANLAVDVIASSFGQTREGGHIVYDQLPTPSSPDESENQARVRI
The assay can be described thus: in vitro enzyme assay to detect the production of urea directly proportional to the activity of Arginase II. Note: in the data most compounds retested in dose-response had high values. The assay is classed as functional. The following applies: 33.3 µM.

Assay [5] has as its target T3, Proteasome subunit beta (Trypanosoma cruzi) (UniProt O96673).
T3 sequence (whole entry): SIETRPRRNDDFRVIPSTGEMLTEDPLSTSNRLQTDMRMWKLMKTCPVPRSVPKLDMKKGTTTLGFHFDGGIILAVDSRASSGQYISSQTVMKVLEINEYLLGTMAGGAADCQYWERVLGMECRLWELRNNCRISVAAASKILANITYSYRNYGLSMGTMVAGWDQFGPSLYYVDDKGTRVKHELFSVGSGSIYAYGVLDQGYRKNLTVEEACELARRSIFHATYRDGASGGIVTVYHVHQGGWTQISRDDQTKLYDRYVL
The assay can be described thus: Trypanosoma cruzi proteasome chymotrypsin-like activity (TcProtChymo) assay. Note: in the data most compounds retested in dose-response had high values. The following applies: 9.37 µM. The assay is classed as functional.

For the next assay, the species on record is Homo sapiens. The assay can be described thus: To identify inhibition of the IFN signalling (Jak-Stat) pathway via expression of an eGFP reporter gene under the control of an IFN-stimulated response element (ISRE) containing MxA promoter. The following applies: 30 µM. The assay is classed as functional. For orientation: Reporter assays use an easily measured gene product as a stand-in for the process of interest.

Assay [6] deals with T4, Tyrosyl-tRNA synthetase, putative (Trypanosoma cruzi (strain CL Brener)) (UniProt Q4DSP6).
T4 sequence (whole entry): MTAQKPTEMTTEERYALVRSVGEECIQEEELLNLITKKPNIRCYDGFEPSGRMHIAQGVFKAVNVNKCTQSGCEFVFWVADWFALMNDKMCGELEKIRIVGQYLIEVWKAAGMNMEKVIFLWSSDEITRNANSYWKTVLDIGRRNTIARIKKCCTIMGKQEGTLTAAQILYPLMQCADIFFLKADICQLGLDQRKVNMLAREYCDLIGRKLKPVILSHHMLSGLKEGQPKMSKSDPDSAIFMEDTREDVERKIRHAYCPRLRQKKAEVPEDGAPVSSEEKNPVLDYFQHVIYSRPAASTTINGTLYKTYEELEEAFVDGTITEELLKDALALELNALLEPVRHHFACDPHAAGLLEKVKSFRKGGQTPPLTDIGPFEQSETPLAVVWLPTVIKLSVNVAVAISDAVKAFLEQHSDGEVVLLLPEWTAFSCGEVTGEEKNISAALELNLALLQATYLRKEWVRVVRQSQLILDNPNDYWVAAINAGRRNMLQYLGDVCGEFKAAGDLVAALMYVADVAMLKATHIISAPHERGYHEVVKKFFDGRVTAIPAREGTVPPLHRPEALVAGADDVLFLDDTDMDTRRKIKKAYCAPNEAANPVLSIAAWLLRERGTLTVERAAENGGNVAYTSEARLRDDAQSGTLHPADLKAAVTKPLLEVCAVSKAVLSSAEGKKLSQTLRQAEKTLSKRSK
The assay can be described thus: Trypanosoma cruzi tyrosyl tRNA synthetase (TcYRS) _High Tyrosine SOP. Note: in the data most compounds retested in dose-response had high values. The assay is classed as functional. The conditions noted are these: 30 µM.

The target in assay [7] is T4, Tyrosyl-tRNA synthetase, putative (Trypanosoma cruzi (strain CL Brener)). The assay can be described thus: Trypanosoma cruzi tyrosyl tRNA synthetase (TcYRS) SOP. The assay is classed as functional. The conditions noted are these: 30 µM.
For assay [8], the target named is Chromo domain-containing protein 1 (Saccharomyces cerevisiae (strain ATCC 204508 / S288c) (Baker's yeast)) (UniProt P32657). The assay can be described thus: ScCHD-1 Enzyme Inhibition Assay. Note: in the data most compounds retested in dose-response had high values. The conditions noted are these: 30 µM. The assay is classed as functional.
Chromo domain-containing protein 1 (Saccharomyces cerevisiae (strain ATCC 204508 / S288c) (Baker's yeast)), sequence (P32657 whole entry, the tested form may be a part): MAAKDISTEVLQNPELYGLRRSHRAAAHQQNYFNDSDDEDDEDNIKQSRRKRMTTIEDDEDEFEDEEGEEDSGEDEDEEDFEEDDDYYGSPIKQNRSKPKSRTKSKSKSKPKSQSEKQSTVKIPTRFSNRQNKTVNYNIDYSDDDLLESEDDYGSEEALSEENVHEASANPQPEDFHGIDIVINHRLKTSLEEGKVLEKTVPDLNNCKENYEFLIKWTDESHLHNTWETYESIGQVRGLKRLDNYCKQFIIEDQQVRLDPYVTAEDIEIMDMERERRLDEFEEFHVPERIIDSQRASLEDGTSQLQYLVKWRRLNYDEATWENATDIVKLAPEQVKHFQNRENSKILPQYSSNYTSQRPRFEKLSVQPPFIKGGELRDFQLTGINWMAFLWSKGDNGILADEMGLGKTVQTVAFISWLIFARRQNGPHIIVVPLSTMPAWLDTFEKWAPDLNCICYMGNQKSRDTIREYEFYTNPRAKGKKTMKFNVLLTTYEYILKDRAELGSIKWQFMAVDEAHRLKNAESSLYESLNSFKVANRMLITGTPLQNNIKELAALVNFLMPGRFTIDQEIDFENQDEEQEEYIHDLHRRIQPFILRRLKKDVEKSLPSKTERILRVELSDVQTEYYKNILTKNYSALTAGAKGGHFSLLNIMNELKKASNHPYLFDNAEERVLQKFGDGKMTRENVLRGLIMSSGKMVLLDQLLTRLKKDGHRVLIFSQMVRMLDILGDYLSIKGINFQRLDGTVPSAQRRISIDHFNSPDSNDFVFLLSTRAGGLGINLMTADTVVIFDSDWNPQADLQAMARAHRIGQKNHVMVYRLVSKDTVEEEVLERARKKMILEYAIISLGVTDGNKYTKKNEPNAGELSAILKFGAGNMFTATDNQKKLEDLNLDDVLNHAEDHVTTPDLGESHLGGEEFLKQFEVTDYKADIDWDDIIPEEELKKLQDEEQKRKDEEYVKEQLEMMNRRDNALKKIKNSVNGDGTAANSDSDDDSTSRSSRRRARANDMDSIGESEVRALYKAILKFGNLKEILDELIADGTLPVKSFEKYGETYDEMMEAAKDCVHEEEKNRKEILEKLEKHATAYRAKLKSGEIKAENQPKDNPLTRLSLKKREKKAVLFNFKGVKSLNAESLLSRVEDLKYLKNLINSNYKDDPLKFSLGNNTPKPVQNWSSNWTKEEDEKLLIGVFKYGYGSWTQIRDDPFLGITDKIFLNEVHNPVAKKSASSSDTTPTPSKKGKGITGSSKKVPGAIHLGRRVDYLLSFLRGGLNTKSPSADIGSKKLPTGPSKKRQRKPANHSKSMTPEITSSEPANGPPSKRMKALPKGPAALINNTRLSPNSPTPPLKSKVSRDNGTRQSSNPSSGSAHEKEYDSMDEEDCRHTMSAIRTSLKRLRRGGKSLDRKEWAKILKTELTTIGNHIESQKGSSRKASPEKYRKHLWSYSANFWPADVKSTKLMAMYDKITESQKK

Sialic acid-binding Ig-like lectin 9 (Homo sapiens), sequence (Q9Y336 whole entry): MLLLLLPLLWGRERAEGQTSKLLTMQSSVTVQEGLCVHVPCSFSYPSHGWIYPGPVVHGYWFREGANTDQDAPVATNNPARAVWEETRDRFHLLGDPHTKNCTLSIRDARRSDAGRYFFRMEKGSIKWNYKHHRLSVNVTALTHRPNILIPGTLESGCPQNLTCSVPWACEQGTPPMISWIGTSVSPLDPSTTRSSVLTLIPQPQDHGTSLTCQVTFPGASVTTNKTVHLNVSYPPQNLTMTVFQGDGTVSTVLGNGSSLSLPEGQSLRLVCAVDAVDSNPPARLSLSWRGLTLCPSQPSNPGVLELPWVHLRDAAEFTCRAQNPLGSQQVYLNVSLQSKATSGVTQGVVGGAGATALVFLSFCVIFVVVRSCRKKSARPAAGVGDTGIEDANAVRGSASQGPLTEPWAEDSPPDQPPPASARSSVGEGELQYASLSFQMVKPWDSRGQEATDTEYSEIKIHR

As to `Cc1ncc(-c2ccnc(N3CCCCCC3)n2)c(-c2cccnc2)n1`, the Percent Effect was -0.407% in [1]; 10.7% in [2]; 0.168% in assay [3]; -8.03% with Trypanosoma cruzi; 3.1% in [4]; 8.74% in assay [5]. Besides, the Percent Effect in the assay filed under Homo sapiens was 21.1%; in assay [6], 1.58%; in [7], 12.8%; in assay [8], -11.6%.
As for `CNc1snc(C)c1C(=O)N1CCCC(n2nc(C)cc2C)C1` (stereo not given), the Percent Effect is -9.36% in assay [1]; 13.3% in assay [2]; 16.1% in [3]; 6.02% with Trypanosoma cruzi; -3.1% in [4]; 5.68% in [5]. Further, the Percent Effect in the assay listed under Homo sapiens is -7.89%; in [6], 4.74%; in assay [7] it was 15.4%; in assay [8] it was -14.8%.
As for `O=C(c1cc(Cl)c2c(c1)OCCO2)N1CCCC(n2cncn2)C1` (stereo not given), the Percent Effect in assay [1] is -2.53%; in assay [2], -5.33%; in [3], 5.05%; with Trypanosoma cruzi, 0.402%; in assay [4], 1.77%; in [5], 1.78%. The Percent Effect is 6.76% in the assay listed under Homo sapiens, -0.526% in [6], 0% in assay [7] and 2.59% in assay [8].
As to `Cc1noc(C2CCN(C(=O)CCc3nccs3)CC2)n1`, the Percent Effect in assay [1] is 0.362%; in [2], 17.9%; in assay [3], -8.4%; with Trypanosoma cruzi it was -1.78%; in assay [4], 3.28%; in [5] it was 5.72%. In addition, the Percent Effect is 17.8% in the assay listed under Homo sapiens, 6.22% in assay [6], 13.2% in assay [7] and -4.78% in [8].
Take `CC(C)NC(=O)C(c1ccccc1)N1CCn2c(nnc2C2CC2)C1` (stereo not given): the Percent Effect in assay [1] is -3.99%; in assay [2], 15.4%; in assay [3], -10.1%; with Trypanosoma cruzi, 7.61%; in [4], -2.87%; in [5], 4.86%. The Percent Effect in the assay filed under Homo sapiens was 4.59%; in [6], 3.35%; in assay [7], 20.5%; in [8], -5.56%.
Take `Cc1cc(C)n(CC2CCCCN2C(=O)c2ccc3c(c2)OCO3)n1` (stereo not given): the Percent Effect is -0.864% in assay [1]; 5.33% in assay [2]; -0.84% in [3]; -6.22% in the assay with Trypanosoma cruzi; 1.33% in [4]; 7.38% in assay [5]. The Percent Effect was 8.9% in the assay listed under Homo sapiens, 2.63% in [6], 10.3% in assay [7] and -0.951% in assay [8].
Turning to `CCn1ccnc1CN1CCCN(C(=O)c2cc(Cl)c[nH]2)CC1`, the Percent Effect in assay [1] is -1.59%; in assay [2], 12.8%; in assay [3], 9.67%; in the assay on Trypanosoma cruzi, 7.98%; in assay [4] it was 8.61%; in assay [5], 1.79%. Moreover, the Percent Effect is 10.2% in the assay listed under Homo sapiens, 3.35% in assay [6], 22.9% in [7] and -8.12% in [8].
With `Cc1cncc(C2CCCN(C(=O)c3c[nH]c(=O)[nH]c3=O)C2)n1` (stereo not given), the Percent Effect in assay [1] is 0.496%; in assay [2], 9.33%; in assay [3] it was -0.809%; in the assay with Trypanosoma cruzi, -4.14%; in assay [4], 0.885%; in assay [5] it was 7.06%. Moreover, the Percent Effect in the assay listed under Homo sapiens was 6.63%; in assay [6] it was 4.23%; in assay [7], 10%; in assay [8], -18.3%.
In the case of `CS(=O)(=O)NCC1CCCN(C(=O)COCc2ccccc2)C1` (stereo not given), the Percent Effect was -1.97% in [1]; 15.4% in assay [2]; -3.29% in [3]; 4.41% with Trypanosoma cruzi; 6.56% in [4]; 1.96% in assay [5]. Besides, the Percent Effect is 17.6% in the assay filed under Homo sapiens, 0.478% in assay [6], 20.5% in assay [7] and -5.38% in assay [8].
On to `CCc1ncnc2c1CCN(Cc1ccc(OC)cc1)CC2`, for which the Percent Effect in [1] was -4.58%; in [2], -6.49%; in assay [3], -0.0854%; with Trypanosoma cruzi it was 2.82%; in [4] it was -2.02%; in assay [5] it was -3.79%. The Percent Effect in the assay listed under Homo sapiens was -6.35%; in [6] it was 1.58%; in assay [7], -12.8%; in assay [8], 0.0386%.
For `CC(C)=CCN1CCC(c2nccn2Cc2cscn2)CC1`, the Percent Effect is -6.89% in assay [1]; 5.41% in [2]; 7.33% in assay [3]; 9.8% in the assay with Trypanosoma cruzi; -5.94% in assay [4]; 9.07% in assay [5]. The Percent Effect is -16% in the assay listed under Homo sapiens, 6.92% in assay [6], 14.6% in [7] and -4.64% in [8].
